Measurements from PubChem BioAssay (NCI).
About 79,000 compounds went through this panel and 15% of them were active in at least one assay; those are over-represented in the sample as a whole. A number with no mark means an inactive call. Activity calls are given as the source filed them. Rule as the data show it: active = growth inhibition above about 70%; inactive = the rest.

How the values were obtained:
[1] = NCI Yeast Anticancer Drug Screen. Data for the rad50 strain (AID 155);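 also: 0% = growth of vehicle-only cultures of the same strain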; conditions: S. cerevisiae rad50 strain growth inhibition; at 50.0 µM; active compounds read high
Summary of the method: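 A DNA repair-deficient yeast mutant serves as the test organism; compound-induced growth inhibition is calculated against vehicle-treated cells.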

[2] = NCI Yeast Anticancer Drug Screen. Data for the mec2-1 strain (AID 157); conditions: S. cerevisiae mec2-1 strain, at 50.0 µM, active compounds read high
Summary of the method: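 Using mec2-1 yeast: add compound, measure growth, express inhibition versus vehicle-treated cultures.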

[3] = NCI Yeast Anticancer Drug Screen. Data for the sgs1 mgt1 strain (AID 161);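 also: 0% = growth of cultures given vehicle only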; conditions: S. cerevisiae sgs1 mgt1 strain, at 50.0 µM, active compounds read high
Summary of the method: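 Growth of a repair-deficient yeast mutant was monitored after compound treatment and expressed as inhibition relative to vehicle-treated cultures.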

[4] = NCI Yeast Anticancer Drug Screen. Data for the cln2 rad14 strain (AID 165);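 also: 0% = growth equal to vehicle treated cultures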; conditions: S. cerevisiae cln2 rad14 strain, at 50.0 µM, active compounds read high
Summary of the method: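 Yeast strain cln2 rad14, bearing defects in cell cycle control and DNA repair, serves as the test system; values reflect growth inhibition compared with vehicle.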

[5] = NCI Yeast Anticancer Drug Screen. Data for the bub3 strain (AID 167); conditions: S. cerevisiae bub3 mutant strain, at 50.0 µM, active compounds read high
Summary of the method: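 Inhibition values come from growth of compound-treated mutant yeast normalised to vehicle-treated controls.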

[6] = NCI Yeast Anticancer Drug Screen. Data for the mlh1 rad18 strain (AID 175); conditions: S. cerevisiae mlh1 rad18 strain growth inhibition; at 50.0 µM; active compounds read high
Summary of the method: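 Steps: expose repair-defective yeast to compound; measure growth; express inhibition against vehicle-treated controls.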

| Compound | growth inhibition [1] | growth inhibition [2] | growth inhibition [3] | growth inhibition [4] | growth inhibition [5] | growth inhibition [6] |
| --- | --- | --- | --- | --- | --- | --- |
| O=C(O)C(CO)C(CO)C(=O)O (stereo not given) | -12.9% | -14.4% | -7.05% | -14.7% | -22.8% | -2.15% |
| C[S+](C)CC(=O)c1ccccc1O | -2.55% | -9.7% | 2.2% | -62.4% | 3.4% | -0.6% |
| O=C(O)CSc1ncnc2nc[nH]c12 | 1.6% | -30.2% | 1.9% | 27.6% | -5.25% | -12.9% |
| C=C1C2CCC3(CCC4C5(C)CCCC4(CN(CCO)C5)C3C2)C1O (stereo not given) | -13.6% | -39.9% | -4.45% | 12.8% | -13.4% | -1.15% |
| O=Cc1ccc(/C=C2\NC(=O)NC2=O)cc1 | -6.25% | -7.9% | -26.9% | -0.05% | -9.3% | -5.55% |
| O=C(Cn1nnc(N2CCCCC2)n1)N/N=C/c1ccccc1O | -29.7% | -42% | -9% | -10.8% | -9.05% | -29.3% |
| CCc1cnccc1C | 10.3% | -14.9% | -19.1% | 6.25% | 6.45% | -9.75% |
| CCOC(Cn1ncc(C#N)c1N)OCC | -13.7% | -7.75% | -25.5% | -15.9% | -5.95% | 5.65% |
| O=C(CCC(O)(C(=O)c1ccccc1)c1ccccc1)c1ccccc1 (stereo not given) | 9.25% | 9.5% | -0.1% | 6.35% | 0.4% | 26.4% |
| CN(C)c1c2c(oc(=O)c1Cl)-c1ccccc1OCC2 | -14.3% | -12.8% | -10.4% | -4.85% | -19.1% | -17.6% |
| Nc1nnc2nc(CC(=O)c3cccc([N+](=O)[O-])c3)c(CC(=O)c3cccc([N+](=O)[O-])c3)nn12 | 4.5% | 4.2% | 9.35% | 18.2% | 18.6% | 14.8% |
| CN(C)CSC(=S)NCCNC(=S)SCN(C)C | 1.6% | -19.6% | 24.8% | 5.95% | 4% | -4.1% |
| C[C@]12CCC(=O)CC1CCCC2=O (stereo not given in full) | 9.9% | -10.8% | 6.4% | 24.1% | -6.7% | 19.8% |
| CCCCCCCCCCCCCCCCS(=O)(=O)N/N=C(/c1ccc(Cl)cc1)N1CCCCC1 | -18.2% | -32.1% | 3.25% | 21.2% | -10.2% | -4.85% |
| COc1cc(/C=C/C(=O)O)cc(OC)c1OC | -4.95% | -2.1% | 12.9% | 6.1% | 11.2% | 10.7% |
| O=C(OC1CC2CCC1C2)c1cc([N+](=O)[O-])cc([N+](=O)[O-])c1 (stereo not given) | 8.55% | -1.4% | -9% | -20.4% | -3.7% | -3% |
| Nc1nc(C2CCCCC2)cc(=O)[nH]1 | 1.2% | 9% | -4.3% | -25.1% | 5.5% | -0.65% |
| O=c1oc(-c2ccccc2)c(-c2ccccc2)o1 | 43% | 22.8% | 21.9% | -46.8% | 45.6% | 46.4% |
| C=CCOCn1cc(C)c(=O)[nH]c1=O | 5.6% | 17.4% | 36.4% | 5.5% | 6.5% | 17.4% |
| O=C(O)C1CCCCC1C(=O)O.[NH-]C1CCC1.[NH2-].[Pt+2] (stereo not given) | 99.2% (active) | 99.3% (active) | 99.4% (active) | 99.3% (active) | 99% (active) | 99.1% (active) |

| Compound | growth inhibition [1] | growth inhibition [2] | growth inhibition [3] | growth inhibition [4] | growth inhibition [5] | growth inhibition [6] |
| --- | --- | --- | --- | --- | --- | --- |
| Cc1ccc(S(=O)(=O)N2C(=N)C(=S)N(C)C2=O)cc1 | -42.9% | -10.3% | -15.4% | -30.4% | -15.8% | 12.4% |
| CC(C)C(=O)Nc1cccc([N+](=O)[O-])c1 | -2.1% | -8.75% | 6.75% | -24.6% | -6.85% | -7.6% |
| Cc1ccc(S(=O)(=O)OC2C3OC(C)(C)OC3OC2C(c2cc(O)c3c(c2O)C(=O)c2ccccc2C3=O)c2cc(O)c3c(c2O)C(=O)c2ccccc2C3=O)cc1 (stereo not given) | -35.5% | -25.6% | -11.6% | -5% | -8.2% | -25.1% |
| CCOc1cc2c(cc1O)CC[C@@H]1[C@@H]2CC[C@]2(C)C(N)CC[C@@H]12 (stereo not given in full) | -0.95% | 5.85% | -18.2% | -33.1% | -20.1% | -8.8% |
| CC(=O)OCC(OC(C)=O)C(OC(C)=O)C(/C=C/N=[N+]([O-])c1ccccc1)OC(C)=O (stereo not given) | 49% | 31.5% | 45.5% | 42.6% | 48.6% | 44.9% |
| O=c1[nH]cc(Nc2ccccc2)c(=O)[nH]1 | -1.1% | 2.35% | 4.95% | -35.2% | -29.6% | -9.65% |
| COc1cc(/C=C(/C#N)C(N)=O)cc(OC)c1OC | 15.6% | 10.6% | 18.9% | 12.3% | 11.1% | 14.8% |
| Cc1c2ccccc2cc2c1ccc1c(Br)cccc12 | 10.1% | -3.45% | 21.3% | 25.8% | 12.1% | 5.8% |
| O=C(Nc1cccnc1)c1ccc([N+](=O)[O-])s1 | 11.1% | 0.6% | 29.3% | 9.25% | 11.1% | 16.1% |
| COc1c2cc3c(cc2nc2occc12)OCO3 | 1.1% | -5.35% | -9.3% | 2.6% | -11.2% | 5.55% |
| O=C1CSC(c2ccccc2Br)N1c1nncs1 (stereo not given) | -5.05% | -5.7% | 1.95% | 0.9% | 13.6% | 7.75% |
| CC(=O)Oc1ccc(-c2c3ccccc3cc3c2ccc2ccccc23)cc1 | 1.75% | -10.4% | -9.85% | -5.05% | -2.7% | -28.3% |
| Oc1ccc(N=Nc2ccccc2)c(O)c1 | 54% | 29.1% | 43.5% | -18.9% | 46% | 64% |
| Nc1cccc2ncccc12 | 0.6% | -9.95% | -13.5% | -30% | -1.95% | -19.9% |
| CSc1nc(N)n2nc(C3CC3)cc2n1 | 5.5% | -10.8% | 16.1% | 21.4% | 15.9% | 3.4% |
| COC(=O)C1=C(C)N(NC(=O)Nc2ccccc2)C2(N)N(NC(=O)Nc3ccccc3)C(C)=C(C(=O)OC)C12C(=O)OC (stereo not given) | -8.9% | 5.1% | 3.55% | 2.2% | 15.2% | -2.8% |
| O=C(Nc1ccccc1-c1ccccc1)c1cccnc1 | 2.65% | 22.6% | 9.2% | 8.1% | -11.2% | 5.45% |
| Cc1[nH]c2ccccc2c1CC1CC(=O)OC1=O (stereo not given) | -8.35% | -18.6% | 12.5% | 6.3% | -9.15% | -7.15% |
| N=C(N)c1ccc(N=Nc2ccc(N)cc2N)cc1 | 7.4% | -3.75% | -7.45% | 12.8% | -5.25% | -0.4% |
| O=C(O)c1cccc(C2=CCCC2)c1 | 15.2% | 6.1% | 14.1% | 10.3% | -26.5% | 15.7% |
